Source: PubChem BioAssay (NCATS)
Records with an inconclusive call do not appear. A number with no mark means an inactive call. Calls of active or inactive are those of the source. Calls follow the shape of the dose curve; as a rule, active = well fitted inhibition curve with a large enough effect; inconclusive = small, poorly fitted or top-dose-only effect; inactive = flat fitted curve, though single readings scatter.

The compounds below were run on CRL-7250 (assay: Cytotoxic Profiling of Annotated Libraries Using Quantitative High-Throughput Screening (AID 1296008; also: nearly all actives have a fitted effect of over 60% in size)). Settings: Five cell lines viability, CellTiter-Glo ATP luminescence, 48-72 h; max response: stronger effect = lower value.
How it was run: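 Cells exposed to compounds for 48 or 72 hr at 37 degrees Celsius. Viability read as ATP-coupled luminescence with CellTiter-Glo after 10 min at room temperature.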
% is scaled to controls: 0 for no effect and ±100 for the full control effect; potency is read from the fitted curve at half-maximal effect.

Row | Compound | max response [%] | outcome | Potency
1 | COc1c(C)c(OCC(O)C(C)(C)O)cc2c1COC2=O (configuration not stated) | 4.27 | – | –
2 | CN(C)CCn1cc(S(=O)(=O)c2cccc(F)c2)c2cccnc21 | – | inactive | –
3 | COc1cc2ncnc(Nc3cccc(Cl)c3F)c2cc1OC(=O)N1CCN(C)C[C@H]1C | -58.2 | – | –
4 | C=C1CCC2C(C)(C(=O)O)CCCC2(C)C1CCC(C)CC(=O)O (configuration not stated) | 1.5 | – | –
5 | CCCC1(c2ccccc2)NC(=O)N(CC(=O)N(C)Cc2c(F)cccc2Cl)C1=O (configuration not stated) | -1.75 | – | –
6 | CC(=O)c1ccc(O[C@@H]2O[C@H](CO)[C@@H](O)[C@H](O)[C@H]2O)cc1 | -8.35 | – | –
7 | N#Cc1cc(F)cc(-c2nc(-c3ccccn3)no2)c1 | 1.54 | – | –
8 | CC1(C)C[C@H](O)C[C@@]2(C)OC(=O)C=C12 | 1.12 | – | –
9 | CC(=O)O[C@@H]1c2c3c(cc(O)c2C(=O)O[C@@H]1C)O[C@@]1(C)[C@@H](O)C[C@H]2C(C)(C)C(=O)C=C[C@]2(C)[C@@H]1C3 | -27.6 | – | –
10 | CC1=C(C(=O)O)/C(=C/CO[C@@H]2O[C@H](COC(=O)/C=C/c3ccc(O)cc3)[C@@H](O)[C@H](O)[C@H]2O)C(O)C1 (some centres not stated) | 0.839 | – | –
11 | CC1(C)CC[C@]23CO[C@@]4(CCC5[C@@]6(C)CC[C@H](O[C@@H]7OC[C@H](O[C@@H]8O[C@H](CO)[C@@H](O)[C@H](O)[C@H]8O)[C@H](O)[C@H]7O[C@@H]7O[C@H](CO)[C@@H](O[C@@H]8O[C@H](CO)[C@@H](O)[C@H](O)[C@H]8O)[C@H](O)[C@H]7O)[C@@](C)(CO)C6CC[C@@]5(C)[C@]4(C)C[C@H]2OC2OCC(O)C(O)C2O)C3C1 (some centres not stated) | – | – | 1550 nM (active)
12 | COc1cc2c(cc1OC)CC(=O)N(CCCNC[C@H]1Cc3cc(OC)c(OC)cc31)CC2 | – | inactive | –
13 | COC(=O)/C=C/C12COC(C)(C)C1C(O)C(OC(C)=O)C1(C)C2CCC2(C)C(c3ccoc3)OC(=O)C3OC321 (configuration not stated) | -1.53 | – | –
14 | COc1c2c(c(C)c3c1C(=O)OC3)OC1(C)CC(O)C34OC(OC)(OC3(C)C)C(O)CC4(C)C1C2 (configuration not stated) | – | inactive | –
15 | C/C(=C\CC[C@@H](C)[C@H]1CC(O)[C@@]2(C)C3CC[C@H]4C(C)(C)[C@@H](OC5OCC(O)C(O)C5OC5OC(CO)C(O)C(O)C5O)CC[C@@]45C[C@@]35CC(O)[C@]12C)C(=O)O (some centres not stated) | -2.5 | – | –
16 | C[C@H](NC(=O)CCc1nc2ccccc2c(=O)[nH]1)c1ccccc1 | -24 | – | –
17 | Cc1cccc(S(=O)(=O)N2CCC[C@@H]2CCN2CCC(C)CC2)c1 | -2.64 | – | –
